Assay results taken from PubChem BioAssay AID1347076 (National Center for Advancing Translational Sciences (NCATS), 2019).
Out of some 400,000 compounds screened, about 13,000 (3.2%) were called active. About 18% were inconclusive and are not listed. The call rests on the fitted dose curve; in most records, active means well fitted cell-killing curve with a large enough effect; inconclusive means small, poorly fitted or top-dose-only effect, or effect the other way; inactive means flat fitted curve, though single readings scatter. Shown is part of a subset that was picked to be rich in actives. A call without a number means that no potency is given here.
Potency means the concentration at half of the fitted maximal effect.

Assay: qHTS assay for MDR1-selective chemotherapeutics: Primary screen using the drug-selected MDR subline cells KB-V1; further: nearly all actives have a fitted effect of over 60% in size
Conditions: KB-V1 MDR cells viability, CellTiter-Glo, 72 h; series mostly up to 46.1 µM
Outline: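 qHTS viability screen in drug-selected KB-V1 MDR cells: 72 h compound treatment at 37 degrees C, ATP luminescence end point.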
With `CN(C)c1ccc(C(CNS(=O)(=O)c2cc(F)ccc2F)N2CCOCC2)cc1` (stereo not given) the Potency was “inactive”.
For `COc1ccc(-c2nc3c4ccccc4n(CC(=O)Nc4ccc(C(C)=O)cc4)c(=O)n3n2)cc1`, the Potency was “inactive”.
In the case of `CCCCN(C=O)c1c(CC)nc2c(OCCC3CCCCC3)cccn12`, the Potency is reported as “inactive”.
In the case of `CC1CCN(C(=O)c2cccc(S(=O)(=O)N3CCCc4ccccc43)c2)CC1`, the Potency is reported as “inactive”.
In the case of `COc1ccc(Nc2cc(C)nc(-n3nc(C)cc3C)n2)cc1`, the Potency is reported as 0.231 µM (active).
With `COc1ccc(C(=O)OCC(=O)c2ccc(C)c(S(=O)(=O)N3CCOCC3)c2)cc1OC` the Potency was “inactive”.
With `O=C(CNCCC1=CCCCC1)Nc1ccccc1N1CCCCCC1` the Potency was 11.6 µM (active).
With `COc1ccc(N(Cc2ccccc2)S(=O)(=O)c2cccc(C(=O)O)c2)cc1` the Potency was “inactive”.
For `CCC(=O)N1CCC(C)(C(=O)Nc2cc(OC)c(OC)c(OC)c2)C1` (stereo not given), the Potency was “inactive”.
For `COc1cc2nc(Cl)nc(NCCO)c2cc1OC`, the Potency was “inactive”.
For `CN1CCn2cnc(C(=O)NCC(=O)OC(C)(C)C)c2C1=O`, the Potency was “inactive”.
In the case of `CC(=O)c1ccc(NC(=O)c2sc3nc4n(c(=O)c3c2C)CCCCC4)cc1`, the Potency is reported as 18.4 µM (active).
For `CCOC(=O)CSc1nnc(CNc2ccc(F)cc2)o1`, the Potency was “inactive”.
In the case of `O=C(NCc1ccc(F)cc1)c1cc(C2CCCCN2C(=O)c2cccs2)on1` (stereo not given), the Potency is reported as “inactive”.
For `CC(C)(C)C1CCC(=O)N2CCC[C@]2(c2ccccc2)C1` (stereo not given in full), the Potency was “inactive”.
In the case of `Cc1ccc(CN2CC(N3CCC(Cc4ccccc4)CC3)CS2(=O)=O)cc1` (stereo not given), the Potency is reported as “inactive”.
For `CCc1nnc(NC(=O)CSc2nnc(Cc3ccccc3)n2-c2ccc(OC)cc2)s1`, the Potency was “inactive”.
In the case of `CC(=O)NC1=NN(C(C)=O)C(C)(CCS(=O)(=O)c2ccc(Cl)c(Cl)c2)S1` (stereo not given), the Potency is reported as “inactive”.
In the case of `Cc1c(CN2CC[C@@H](N3CCN(c4ccccn4)CC3)[C@H](O)C2)[nH]c2ccc(F)cc12`, the Potency is reported as “inactive”.
For `Cc1cccc(CSc2nnc(Cn3c(=O)sc4ccccc43)n2C)c1`, the Potency was “inactive”.
For `Cc1cccc(OCC(=O)NCC(=O)N/N=C/c2ccc(N(C)C)cc2)c1`, the Potency was “inactive”.
In the case of `CC[C@H]1CN2CCc3cc(OC)c(OC)cc3[C@@H]2C[C@@H]1C[C@H]1NCCc2cc(OC)c(OC)cc21`, the Potency is reported as 5.17 µM (active).
In the case of `COc1cccc(NC(=O)Nc2ccc(F)cc2)c1`, the Potency is reported as “inactive”.
With `CCc1ccc(N(CC(=O)Nc2sc3c(c2C(=O)OC)CCCC3)S(C)(=O)=O)cc1` the Potency was 9.2 µM (active).
With `COc1cccc(OC)c1C(=O)N1CCN(Cc2ccccc2F)CC1` the Potency was “inactive”.
For `COc1ccc(CCNC(=O)COC(=O)/C=C/c2cccs2)cc1OC`, the Potency was “inactive”.
For `COc1ccccc1CNC(=O)c1cc(-c2cc(F)ccc2OC)n[nH]1`, the Potency was “inactive”.
For `COc1c(Cl)cc(Cl)cc1C(=O)Nc1cccc2cccnc12`, the Potency was “inactive”.
For `CSc1nc(Nc2ccc(F)cc2)cc(-c2ccccc2)n1`, the Potency was “inactive”.
With `Cc1cc(C(=O)NNC(=O)c2ccccc2O)c(C)o1` the Potency was “inactive”.
With `COc1ccc(CCNc2nc(C)cc(C)n2)cc1OC` the Potency was “inactive”.
For `Cc1cc2c(C)nc(N/N=C/c3ccccc3)nc2o1`, the Potency was 23.1 µM (active).
For `Cc1nnc(NC(=O)CSc2nccn2-c2cccc(C)c2C)s1`, the Potency was 9.2 µM (active).
In the case of `CS(=O)(=O)c1cccc(-c2ccc3nncn3c2)c1`, the Potency is reported as “inactive”.
With `COc1ccc2nc(N3CCCC(O)C3)c(C#N)cc2c1` (stereo not given) the Potency was “inactive”.
In the case of `O=c1c([N+](=O)[O-])cc(C(F)(F)F)cn1Cc1cccc(Cl)c1`, the Potency is reported as 18.4 µM (active).
With `CC1(C(=O)NS(=O)(=O)c2ccc3ccccc3c2)CCN1C(=O)C1(c2ccc(Cl)cc2)CCC1` (stereo not given) the Potency was “inactive”.
In the case of `Cc1nn(-c2ccccc2)c(C)c1/C=C/C(=O)OC(C)C(N)=O` (stereo not given), the Potency is reported as 23.1 µM (active).
With `Cc1cccc(C)c1NC(=O)C(c1cccc(F)c1)N1CCN(C)CC1` (stereo not given) the Potency was “inactive”.
For `COc1ccc(-c2nc(CN3CCC(C(=O)NCc4ccccc4)CC3)c(C)o2)cc1OC`, the Potency was “inactive”.
For `O=S(=O)(NCC(c1ccco1)N1CCOCC1)c1cc(F)ccc1F` (stereo not given), the Potency was “inactive”.
With `C[C@@H]1CN([C@H](C)CO)C(=O)c2cc(Br)cnc2O[C@@H]1CN(C)Cc1cncnc1` the Potency was “inactive”.
With `O=C(CCc1ccccc1)NCc1ccc2c(c1)CCN2C(=O)c1ccccc1` the Potency was “inactive”.
For `COc1ccc(CCNc2nc(-c3ccc(F)cc3)cc(C(F)(F)F)n2)cc1OC`, the Potency was “inactive”.
In the case of `Cc1ccc(S(=O)(=O)NCc2csc(C)n2)c(C)c1`, the Potency is reported as “inactive”.
With `COc1ccc(CNC(=O)CCn2cccc2)cc1` the Potency was “inactive”.
For `C[C@H]1Cn2cnc(C(=O)N[C@H](C)c3ccccc3)c2C(=O)N1`, the Potency was “inactive”.
With `CCCCN1C(=O)C(CC(=O)NC(c2ccccc2)c2ccccc2)CC(C(=O)N2CCOCC2)=C1C` (stereo not given) the Potency was “inactive”.
For `COc1cc(F)ccc1-c1cc(C(=O)NCC2CCCCC2)[nH]n1`, the Potency was “inactive”.
With `O=C(C1CCN(S(=O)(=O)c2ccc(Br)s2)CC1)N1CCN(c2ccccc2)CC1` the Potency was “inactive”.
With `CN(C)c1ccc(/C=C/C(=O)c2ccc(C(C)(C)C)cc2)cc1[N+](=O)[O-]` the Potency was 18.4 µM (active).
In the case of `CC(=O)Nc1cccc(Nc2ccc(C#N)cc2)c1`, the Potency is reported as “inactive”.
With `O=C(CCc1ccc(S(=O)(=O)N2CCOCC2)cc1)Nc1ccc2ccccc2c1` the Potency was 16.4 µM (active).
In the case of `O=C(C[C@H]1CC[C@@H](NC(=O)c2ccncc2)[C@@H](CO)O1)NCC1CC1`, the Potency is reported as “inactive”.
For `O=c1cc(CCl)nc2scc(-c3ccccc3)n12`, the Potency was “inactive”.
For `O=C1CCC(C(=O)OCC(=O)Nc2ccc(OC(F)F)cc2)=NN1`, the Potency was “inactive”.
In the case of `CCc1nnc(NC(=O)C2CC(=O)N(c3ccc4c(c3)OCCO4)C2)s1` (stereo not given), the Potency is reported as “inactive”.
For `Cc1nn(-c2ccccc2)c(C)c1NC(=O)COC(=O)c1cc(Cl)ccc1O`, the Potency was “inactive”.
For `CC1Cc2[nH][nH]c(=O)c2C(C2CCCC2)O1` (stereo not given), the Potency was “inactive”.
In the case of `CN1CC(c2ccccc2)C2(COc3ccccc3C2=O)C12C(=O)Nc1ccccc12` (stereo not given), the Potency is reported as 20.6 µM (active).
For `COc1cccc(NC(=O)CN(C)C(=O)/C=C/c2cc(OC)ccc2OC)c1`, the Potency was 10.3 µM (active).
For `CCN(CC)CCNC(=O)c1ccc(NC(=O)c2cc(-c3ccncc3)nc3ccccc23)cc1`, the Potency was “inactive”.
With `CCOC(=O)N1CCN(C(=O)c2ccc(S(=O)(=O)Nc3cccc(C(F)(F)F)c3)cc2)CC1` the Potency was “inactive”.
With `Fc1ccc(-n2ncc3c(Nc4ccc(Oc5ccccc5)cc4)ncnc32)cc1` the Potency was “inactive”.
In the case of `O=C(CN1CCOCC1)N1CCCc2c1c(=O)oc1ccc(OCc3ccccc3)cc21`, the Potency is reported as 18.4 µM (active).
In the case of `CO[C@H]1O[C@@H]2O[C@@]3(C)CC[C@@H]4[C@@H](C)CC[C@@H]([C@H]1C)[C@@]24OO3`, the Potency is reported as “inactive”.
For `CCn1c(NCCc2ccc(OC)c(OC)c2)nc2c1c(=O)n(C)c(=O)n2C`, the Potency was 4.61 µM (active).
For `CNC(=O)c1ccc(CN(C)C(=O)c2cc(C3CC3)nc3c2cnn3C(C)C)cc1`, the Potency was “inactive”.
In the case of `CN(C)C(CNC(=O)Cc1ccc([N+](=O)[O-])cc1)c1ccccc1` (stereo not given), the Potency is reported as “inactive”.
For `C[C@H](CO)N1C[C@H](C)[C@@H](CN(C)C(=O)c2cnccn2)Oc2ncc(Br)cc2C1=O`, the Potency was “inactive”.
In the case of `COc1ccc(NC(=O)c2nc(-n3nc(C)cc3C)ccc2Cl)cc1Cl`, the Potency is reported as “inactive”.
In the case of `CC(NCC(=O)Nc1ccccc1C(=O)NC1CC1)c1ccccc1Cl` (stereo not given), the Potency is reported as 18.4 µM (active).
In the case of `Cc1cccc(-n2c(SCC(N)=O)nc3c(c2=O)C2(CCCCC2)Cc2ccccc2-3)c1`, the Potency is reported as 18.4 µM (active).
With `CC1(C(=O)NS(=O)(=O)c2cccc(OC(F)F)c2)CCN1C(=O)COc1ccc(Cl)cc1` (stereo not given) the Potency was “inactive”.
With `CC1C(=O)N(Cc2cn(Cc3ccco3)nn2)CCS(=O)(=O)N1Cc1ccc(-c2cccc(CO)c2)cc1` (stereo not given) the Potency was “inactive”.
In the case of `COc1cccc(OCC(=O)NCCS(=O)(=O)N2CCN(c3ccccc3)CC2)c1`, the Potency is reported as “inactive”.
With `COc1cc(CCN=Cc2ccccc2O)c([N+](=O)[O-])cc1OC` the Potency was “inactive”.
For `CCc1nn(CCCC(=O)NCc2ccccc2OC)c(=O)c2cc3occc3n12`, the Potency was “inactive”.
With `COc1ccc(NC(=O)COC(=O)C2COc3ccccc3O2)cc1` (stereo not given) the Potency was “inactive”.
In the case of `N#Cc1ccc(-c2ccc3nccn3c2)cc1`, the Potency is reported as “inactive”.
For `COc1ccc(CN2C(=O)C(CC(=O)NC3CCCCC3)CC(C(=O)N3CCOCC3)=C2C)cc1` (stereo not given), the Potency was “inactive”.
In the case of `Cc1ccc(C(=O)N/C(=C\c2cn(C)c3ccccc23)C(=O)N2CCN(C)CC2)cc1`, the Potency is reported as “inactive”.
With `CN(C)c1ccc(C=Nc2ccc(/C=C/c3ccnc4ccccc34)cc2)cc1` the Potency was “inactive”.
With `Cc1cc(C(=O)Nc2nnc(C3CC3)s2)c(C)s1` the Potency was “inactive”.
For `COc1ccc(C(C)(O)c2nc(-c3ccc(C)c(C)c3)cs2)cc1` (stereo not given), the Potency was “inactive”.
With `CNC(=S)N1N=C(c2ccccc2)CC1c1ccc(Br)cc1` (stereo not given) the Potency was 11.6 µM (active).
With `COc1ccc2c(c1)C=C(C(=O)NCc1cc(Br)ccc1OC)CO2` the Potency was “inactive”.
For `COc1ccc(S(=O)(=O)N2CCN(CC(=O)N3c4ccccc4CC3C)CC2)cc1OC` (stereo not given), the Potency was “inactive”.
With `Cc1[nH]c2ccccc2c1C(=O)CN1CC(C)CC(C)C1` (stereo not given) the Potency was “inactive”.
With `O=C(CC1C(=O)N(c2ccccc2)C(=O)N1CCc1cccs1)Nc1ccc(F)cc1` (stereo not given) the Potency was “inactive”.
In the case of `CCCCOC(=O)/C(C#N)=C/c1ccc(-c2cccc(C(F)(F)F)c2)o1`, the Potency is reported as “inactive”.
In the case of `Cc1ccccc1-c1ccc(Nc2ccc(C(=O)N3CCOCC3)cc2)nn1`, the Potency is reported as 14.6 µM (active).
In the case of `Cc1cccc(C)c1NC(=O)CNC(=O)c1ccc(N2CCOCC2)c([N+](=O)[O-])c1`, the Potency is reported as “inactive”.
For `CCCCCNC(=O)C(c1ccc(OC)cc1)n1c(=O)c(-c2ccccc2)nc2ccccc21` (stereo not given), the Potency was “inactive”.
In the case of `COC(C(=O)NCc1ccccc1C)c1ccccc1` (stereo not given), the Potency is reported as “inactive”.
In the case of `CCCCCCNC(=O)O[C@H]1CN(C(=O)OC(C)C)N(C(=O)OC(C)C)[C@@H]2CN(S(=O)(=O)c3ccc(C)cc3)C[C@]12O`, the Potency is reported as “inactive”.
With `O=[N+]([O-])c1cc(-c2nc(-c3ccccc3)no2)ccc1NCc1ccco1` the Potency was “inactive”.
With `O=C(NCc1cccnc1)c1cc(C2CCCN(C(=O)C3CCCCC3)C2)on1` (stereo not given) the Potency was “inactive”.
For `COc1cccc(-c2cnc(C(O)c3ccccc3OC)[nH]2)c1` (stereo not given), the Potency was “inactive”.
With `CCC1CN(S(=O)(=O)c2cc(-c3cc(C)no3)ccc2C)c2cc(C)ccc2O1` (stereo not given) the Potency was “inactive”.
